Assay results taken from the supplement of paper PMC10849652.
About 7,900 targets were measured; listed, in parts, are those with a hit and a random draw of the rest. About 0.6% of all pairs of compound and target were hits.

Experiments:
Test in all cases: log2 fold change, soluble protein after heating vs DMSO (PISA); higher = thermal stabilisation; K562 cells, 10 uM, 30 min; active = over 0.2 and 3.5 SD of the protein, either way, in both replicates (recomputed)
[1] = compound: C1=CC=C(C=C1)[C@H](COC2=CC3=C(C=C2)NC(=O)N3)NC(=O)C4=CC=CN(C4=O)CC5=CC(=C(C=C5)F)F
Procedure, shortened: (§1)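 K562 cells at 2×10^6 cells/mL were given 10 μM compound for 30 min. Aliquots then went through 3 min of heating across 48°C-58°C, were pooled, and were extracted in PBS with 0.5% NP-40 at 4°C, and the supernatant after 21,000xg for 90 min was quantified by TMTpro 16plex LC-MS/MS with channel sums equalised. Thermal stability relative to control samples, from duplicates, is given as log2 fold change.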

[2] = compound: CC1=C(SC2=C1C(=N[C@H](C3=NN=C(N32)C)CC(=O)N)C4=CC=C(C=C4)Cl)C
Procedure, shortened: as §1

[3] = compound: CC1=C2C(=CC=C1)N=C(N(C2=O)C3=CC=CC=C3C)CN4C=NC5=C(N=CN=C54)N
Procedure, shortened: as §1

[4] = compound: Cc1sc2c(c1C)C(c1ccc(Cl)cc1)=N[C@@H](CC(=O)OC(C)(C)C)c1nnc(C)n1-2
Procedure, shortened: as §1

[5] = compound: c1ccc([C@@H]2C[C@H]2NC2CCNCC2)cc1
Procedure, shortened: as §1

Measured: log2 fold change

RPS21 (UniProt P63220)
inactive: [1] -0.008 | [2] -0.047 | [3] 0.028 | [4] 0.017 | [5] 0.02

RAP1GDS1 isoform 5 (UniProt P52306)
Sequence of UniProt P52306 (P52306 whole entry, looked up): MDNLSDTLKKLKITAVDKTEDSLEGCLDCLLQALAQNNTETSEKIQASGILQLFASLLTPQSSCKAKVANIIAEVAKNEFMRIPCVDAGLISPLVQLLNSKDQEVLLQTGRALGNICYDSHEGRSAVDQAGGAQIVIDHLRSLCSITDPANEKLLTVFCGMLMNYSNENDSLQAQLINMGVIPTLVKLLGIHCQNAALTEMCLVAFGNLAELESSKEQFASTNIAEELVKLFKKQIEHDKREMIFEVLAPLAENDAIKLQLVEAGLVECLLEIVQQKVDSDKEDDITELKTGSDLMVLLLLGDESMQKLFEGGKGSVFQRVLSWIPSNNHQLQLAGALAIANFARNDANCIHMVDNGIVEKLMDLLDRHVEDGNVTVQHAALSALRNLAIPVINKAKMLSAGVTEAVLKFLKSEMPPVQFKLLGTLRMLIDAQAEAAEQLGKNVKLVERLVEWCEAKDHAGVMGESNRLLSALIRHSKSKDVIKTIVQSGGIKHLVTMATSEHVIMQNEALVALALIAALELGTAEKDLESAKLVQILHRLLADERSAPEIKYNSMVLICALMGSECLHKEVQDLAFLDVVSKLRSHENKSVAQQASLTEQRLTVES
inactive: [1] -0.093 | [2] -0.01 | [3] 0.119 | [4] -0.001 | [5] -0.009

SLBP (UniProt Q14493)
Sequence of UniProt Q14493 (Q14493 whole entry, looked up): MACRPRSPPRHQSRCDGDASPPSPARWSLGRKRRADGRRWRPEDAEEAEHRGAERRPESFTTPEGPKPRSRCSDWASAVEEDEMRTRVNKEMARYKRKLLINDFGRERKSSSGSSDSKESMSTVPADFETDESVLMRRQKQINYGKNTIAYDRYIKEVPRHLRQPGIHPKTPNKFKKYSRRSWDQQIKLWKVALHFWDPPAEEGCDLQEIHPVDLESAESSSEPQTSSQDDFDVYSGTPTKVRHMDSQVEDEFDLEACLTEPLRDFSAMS
inactive: [1] -0.092 | [2] -0.056 | [3] 0.042 | [4] 0.059 | [5] 0.034

SAFB2 (UniProt Q14151)
Sequence of UniProt Q14151 (Q14151 whole entry, looked up): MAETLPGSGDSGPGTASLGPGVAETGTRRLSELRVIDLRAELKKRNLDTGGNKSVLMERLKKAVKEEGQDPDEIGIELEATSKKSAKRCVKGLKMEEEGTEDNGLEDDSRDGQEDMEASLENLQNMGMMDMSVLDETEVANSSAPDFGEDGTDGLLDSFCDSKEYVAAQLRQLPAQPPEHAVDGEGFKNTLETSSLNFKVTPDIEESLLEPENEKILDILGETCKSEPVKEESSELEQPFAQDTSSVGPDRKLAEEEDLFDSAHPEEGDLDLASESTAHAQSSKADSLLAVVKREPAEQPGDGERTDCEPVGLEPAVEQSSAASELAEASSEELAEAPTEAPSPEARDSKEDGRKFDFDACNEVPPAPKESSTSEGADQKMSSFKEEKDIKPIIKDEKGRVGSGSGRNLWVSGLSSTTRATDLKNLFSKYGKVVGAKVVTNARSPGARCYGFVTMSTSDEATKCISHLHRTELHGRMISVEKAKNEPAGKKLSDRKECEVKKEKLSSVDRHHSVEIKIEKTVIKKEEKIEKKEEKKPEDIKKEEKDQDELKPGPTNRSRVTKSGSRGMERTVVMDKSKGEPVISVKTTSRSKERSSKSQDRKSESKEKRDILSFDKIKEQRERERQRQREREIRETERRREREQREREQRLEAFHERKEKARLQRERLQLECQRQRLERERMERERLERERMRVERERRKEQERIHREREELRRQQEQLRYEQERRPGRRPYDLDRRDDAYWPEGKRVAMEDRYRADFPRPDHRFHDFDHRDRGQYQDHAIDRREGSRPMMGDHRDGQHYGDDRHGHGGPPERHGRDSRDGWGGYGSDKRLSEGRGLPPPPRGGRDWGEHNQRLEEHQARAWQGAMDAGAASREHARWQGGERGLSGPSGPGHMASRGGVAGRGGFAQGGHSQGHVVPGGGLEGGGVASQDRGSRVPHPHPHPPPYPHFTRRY
inactive: [1] 0.051 | [2] -0.087 | [3] -0.103 | [4] 0.045 | [5] 0

RDH11 (UniProt Q8TC12)
Sequence of UniProt Q8TC12 (Q8TC12 whole entry, looked up): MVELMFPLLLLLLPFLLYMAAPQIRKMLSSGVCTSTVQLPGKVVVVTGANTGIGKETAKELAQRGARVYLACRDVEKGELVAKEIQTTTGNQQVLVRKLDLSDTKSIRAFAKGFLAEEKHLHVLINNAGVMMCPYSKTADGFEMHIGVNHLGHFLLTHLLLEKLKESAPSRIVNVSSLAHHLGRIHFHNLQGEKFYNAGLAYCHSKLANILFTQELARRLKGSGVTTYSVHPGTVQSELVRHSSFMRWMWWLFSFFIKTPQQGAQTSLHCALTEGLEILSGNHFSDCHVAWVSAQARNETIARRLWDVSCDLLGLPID
inactive: [1] 0.258 | [2] 0.06 | [3] 0.266 | [4] 0.115 | [5] -0.058

RPS13 (UniProt P62277)
inactive: [1] 0.142 | [2] -0.234 | [3] -0.246 | [4] 0.213 | [5] 0

RAF1 isoform 2 (UniProt P04049)
Sequence of UniProt P04049 (P04049 whole entry, looked up): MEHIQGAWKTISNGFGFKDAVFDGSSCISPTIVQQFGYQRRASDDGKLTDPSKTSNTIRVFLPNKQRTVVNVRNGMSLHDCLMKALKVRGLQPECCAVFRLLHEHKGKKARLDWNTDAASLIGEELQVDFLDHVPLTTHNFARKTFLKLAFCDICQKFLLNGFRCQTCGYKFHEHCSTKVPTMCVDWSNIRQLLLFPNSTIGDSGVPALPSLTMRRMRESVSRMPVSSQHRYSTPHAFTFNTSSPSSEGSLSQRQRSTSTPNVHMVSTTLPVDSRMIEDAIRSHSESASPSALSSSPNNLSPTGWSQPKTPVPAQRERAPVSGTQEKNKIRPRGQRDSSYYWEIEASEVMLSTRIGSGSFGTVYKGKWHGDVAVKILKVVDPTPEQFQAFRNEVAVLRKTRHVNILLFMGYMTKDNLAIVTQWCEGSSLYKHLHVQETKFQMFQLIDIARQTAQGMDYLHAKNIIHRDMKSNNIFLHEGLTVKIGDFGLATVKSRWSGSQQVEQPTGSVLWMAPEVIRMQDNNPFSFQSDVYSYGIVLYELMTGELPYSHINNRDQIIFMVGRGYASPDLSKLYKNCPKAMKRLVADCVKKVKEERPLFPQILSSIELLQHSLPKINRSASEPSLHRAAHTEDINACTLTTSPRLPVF
inactive: [1] -0.08 | [2] 0.201 | [3] 0.222 | [4] -0.07 | [5] -0.105

RRP12 (UniProt Q5JTH9)
Sequence of UniProt Q5JTH9 (Q5JTH9 whole entry, looked up): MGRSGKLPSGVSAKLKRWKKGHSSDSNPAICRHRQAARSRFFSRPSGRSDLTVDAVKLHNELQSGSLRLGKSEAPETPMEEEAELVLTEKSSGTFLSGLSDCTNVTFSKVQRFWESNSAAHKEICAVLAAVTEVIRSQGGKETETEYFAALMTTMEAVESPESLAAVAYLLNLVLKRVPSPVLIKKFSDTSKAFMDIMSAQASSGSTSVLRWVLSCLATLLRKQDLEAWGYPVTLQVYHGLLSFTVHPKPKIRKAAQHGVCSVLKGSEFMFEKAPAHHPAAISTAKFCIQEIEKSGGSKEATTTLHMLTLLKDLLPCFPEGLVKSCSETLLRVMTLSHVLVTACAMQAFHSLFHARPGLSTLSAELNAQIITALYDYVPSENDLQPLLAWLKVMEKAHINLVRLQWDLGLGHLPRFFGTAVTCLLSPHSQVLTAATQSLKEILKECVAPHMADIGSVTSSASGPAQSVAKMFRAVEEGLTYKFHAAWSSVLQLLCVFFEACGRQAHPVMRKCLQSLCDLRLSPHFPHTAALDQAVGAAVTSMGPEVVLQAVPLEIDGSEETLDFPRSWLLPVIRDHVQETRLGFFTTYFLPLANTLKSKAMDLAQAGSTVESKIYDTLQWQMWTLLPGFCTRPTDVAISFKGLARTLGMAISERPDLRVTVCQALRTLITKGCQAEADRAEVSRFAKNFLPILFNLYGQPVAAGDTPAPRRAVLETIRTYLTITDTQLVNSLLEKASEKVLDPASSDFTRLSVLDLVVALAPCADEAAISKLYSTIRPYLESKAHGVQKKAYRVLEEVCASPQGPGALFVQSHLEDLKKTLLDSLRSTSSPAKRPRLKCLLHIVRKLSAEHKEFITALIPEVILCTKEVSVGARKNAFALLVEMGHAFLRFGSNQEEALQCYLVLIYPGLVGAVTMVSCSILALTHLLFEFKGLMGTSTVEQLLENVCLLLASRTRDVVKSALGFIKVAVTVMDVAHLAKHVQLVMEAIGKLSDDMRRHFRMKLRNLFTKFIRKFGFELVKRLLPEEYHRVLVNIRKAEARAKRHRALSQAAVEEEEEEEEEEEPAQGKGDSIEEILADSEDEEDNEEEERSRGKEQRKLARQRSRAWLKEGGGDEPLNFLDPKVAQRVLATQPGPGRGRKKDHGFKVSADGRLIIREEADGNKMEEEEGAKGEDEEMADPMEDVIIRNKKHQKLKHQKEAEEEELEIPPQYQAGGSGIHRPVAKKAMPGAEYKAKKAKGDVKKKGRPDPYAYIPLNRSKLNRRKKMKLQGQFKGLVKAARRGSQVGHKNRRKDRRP
inactive: [1] -0.015 | [2] -0.068 | [3] 0.045 | [4] 0.001 | [5] 0

SDCBP (UniProt O00560)
Sequence of UniProt O00560 (O00560 whole entry, looked up): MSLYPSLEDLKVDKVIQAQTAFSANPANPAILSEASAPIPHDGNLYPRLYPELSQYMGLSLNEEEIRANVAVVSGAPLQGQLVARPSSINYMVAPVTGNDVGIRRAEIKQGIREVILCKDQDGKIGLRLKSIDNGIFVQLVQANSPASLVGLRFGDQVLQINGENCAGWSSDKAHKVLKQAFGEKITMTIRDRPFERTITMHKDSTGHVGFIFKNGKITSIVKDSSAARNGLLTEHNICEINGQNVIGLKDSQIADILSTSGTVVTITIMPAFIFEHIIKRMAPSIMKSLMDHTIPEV
inactive: [1] 0.029 | [2] -0.031 | [3] -0.067 | [4] 0.04 | [5] -0.102
